Screens: PubChem BioAssay, National Center for Advancing Translational Sciences (NCATS)
12-LOX inh – ALOX12 (human) lipoxygenase inhibition; AID 1671190; 580,000 tested, 1.1% active; Potency, µM (highest dose often 108 µM), for inactives: at the top dose activity change, negative = inhibition, usual class: inhibitors; purified 12hLO, xylenol orange hydroperoxide absorbance; also: % is scaled to controls: 0 for no effect and ±100 for the full control effect
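Purified human 12hLO (150 nM final) in 25 mM Hepes, 0.01% Triton X-100, pH 7.0 was preincubated 15 min at room temperature with compound. Then 40 uM arachidonic acid was added, 30 min. Hydroperoxide was read by Fe-XO absorbance ratio 573/405 nm.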
JMJD2A Tudor – inhibitors of human JMJD2A Tudor domain | AlphaScreen JMJD2A-Tudor / H3K4me3 peptide binding | 390,000 tested, 4.4% active | Potency, µM (doses to about 114 µM), for inactives: at the top dose activity change, negative = inhibition, most hits filed as inhibitors | O75164; also: % is scaled to controls: 0 for no effect and ±100 for the full control effect; nearly all actives have a fitted effect of over 50% in size
Target sequence (O75164 whole entry, looked up, the tested form may be a part): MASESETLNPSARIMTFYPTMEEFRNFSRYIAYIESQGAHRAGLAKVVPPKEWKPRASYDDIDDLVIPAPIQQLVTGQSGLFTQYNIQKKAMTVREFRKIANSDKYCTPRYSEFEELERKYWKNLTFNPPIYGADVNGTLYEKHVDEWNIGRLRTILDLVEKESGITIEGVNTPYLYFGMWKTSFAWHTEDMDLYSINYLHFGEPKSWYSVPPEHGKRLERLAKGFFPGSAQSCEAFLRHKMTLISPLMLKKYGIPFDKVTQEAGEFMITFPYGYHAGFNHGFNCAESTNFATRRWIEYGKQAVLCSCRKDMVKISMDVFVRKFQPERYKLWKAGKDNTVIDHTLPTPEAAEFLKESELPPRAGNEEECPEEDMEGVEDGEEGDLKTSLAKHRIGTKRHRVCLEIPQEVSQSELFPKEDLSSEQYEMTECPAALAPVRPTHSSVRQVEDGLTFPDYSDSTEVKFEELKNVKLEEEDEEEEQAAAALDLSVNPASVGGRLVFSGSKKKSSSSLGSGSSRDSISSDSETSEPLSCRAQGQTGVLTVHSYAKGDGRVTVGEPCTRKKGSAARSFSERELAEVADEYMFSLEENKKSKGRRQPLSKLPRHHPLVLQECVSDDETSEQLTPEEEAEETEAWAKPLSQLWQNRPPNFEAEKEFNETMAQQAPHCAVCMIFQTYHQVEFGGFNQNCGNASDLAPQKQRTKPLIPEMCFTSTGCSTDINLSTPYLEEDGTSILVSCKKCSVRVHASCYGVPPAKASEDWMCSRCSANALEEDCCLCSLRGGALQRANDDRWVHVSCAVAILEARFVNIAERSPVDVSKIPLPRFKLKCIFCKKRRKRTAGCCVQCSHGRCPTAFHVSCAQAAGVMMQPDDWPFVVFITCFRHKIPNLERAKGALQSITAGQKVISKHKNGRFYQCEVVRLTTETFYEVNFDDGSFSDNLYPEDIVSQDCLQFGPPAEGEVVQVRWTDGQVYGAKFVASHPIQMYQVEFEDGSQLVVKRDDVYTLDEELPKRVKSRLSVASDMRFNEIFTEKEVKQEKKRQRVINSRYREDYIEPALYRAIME
BAZ2B block – inhibitors of human BAZ2B bromodomain; Q9UIF8; AlphaScreen BAZ2B-H3K14Ac peptide displacement; Potency, µM (doses to about 114 µM), for inactives: top-dose activity change, negative = inhibition, hits mostly inhibitors; 360,000 tested, 4.4% active; AID 504333; also: % is scaled to controls: 0 for no effect and ±100 for the full control effect; nearly all actives have a fitted effect of over 60% in size
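AlphaScreen displacement: compounds (up to 110uM) incubated 30 min at room temperature with a preformed 50 nM BAZ2B/50 nM biotinylated H3K14Ac peptide complex in PBS pH 7.4 with Tween-20. Donor and acceptor beads at 10 ug/mL final added, 20 min light-protected before reading.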
PLK1 PBD inh – PLK1 (human) polo-box domain binding inhibition; Plk1 PBD binding of FITC phosphopeptide, fluorescence polarization; Potency, µM, inactives show max response, negative = inhibition, hits mostly inhibitors; 360,000 tested, 2.8% active; AID 720504; also: series mostly up to about 57 µM; % is scaled to controls: 0 for no effect and ±100 for the full control effect; nearly all actives have a fitted effect of over 65% in size
HP1b chromo inh – inhibitors of HP1-beta chromodomain binding to methylated histone tails. Potency, µM (top dose mostly 114 µM), without a hit: top-dose activity change, negative = inhibition, actives largely listed as inhibitors. 390,000 tested, 0.56% active. AlphaScreen HP1-beta / biotin-H3K9me3 peptide binding; also: nearly all actives have a fitted effect of over 70% in size
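HP1-beta protein (50 nM final) preincubated 30 min at room temperature with biotinylated H3(1-18)K9me3 peptide (50 nM) in PBS pH 7.4, 0.01% Tween-20, then compound added for 30 min. AlphaScreen streptavidin donor/nickel chelate acceptor beads (10 ug/mL final), 30 min dark, luminescence read.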
G9a inh – G9a (human) methyltransferase inhibition. Q96KQ7. G9a H3K9 monomethylation, AlphaScreen, 2 h. Potency, µM (titrated, usually from 102 µM), for inactives: at the highest dose activity, negative = inhibition, hits mostly inhibitors. 350,000 tested, 8.8% active. AID 504332; also: % is scaled to controls: 0 for no effect and ±100 for the full control effect; nearly all actives have a fitted effect of over 75% in size
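Using a bead-based AlphaScreen, monomethylated H3K9 product from 2 h room-temperature reactions (G9a 20 nM, peptide 500 nM, SAM 20 uM) was detected with 0.5 ug/mL rabbit anti-H3K9me1 antibody.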
An asterisk follows results filed as active; ? = inconclusive; nt = no result shown; [ ] = dose if it differs, or a comment. In the library only some 9% were active in any assay of this set; here they are far more common. Calls follow the shape of the dose curve; as a rule, active = well fitted curve in the direction sought with a large enough effect; inconclusive = small, poorly fitted or top-dose-only effect, or another doubt; inactive = no such curve, though single readings can be large; an effect the other way counts as inactive or inconclusive. Potency is read from the fitted curve at half-maximal effect.

SMILES	12-LOX inh	JMJD2A Tudor	BAZ2B block	PLK1 PBD inh	HP1b chromo inh	G9a inh
CCOC(=O)c1c(NC(=O)C2CC(Cl)=CCC2C(=O)O)sc2c1CCCCC2 (configuration not stated)	nt	?	50.1µM*	?	-6.2%	44.7µM*
O=C(c1ccccc1F)N1CCC2(CC1)CN[S+](=O)([O-])c1ccccc1N2	80.4%	nt	nt	nt	nt	nt
Cc1ccc(C(=O)O)cc1NC(=S)NC(=O)c1ccc([N+](=O)[O-])c(C)c1	20µM*	-6.1%	?	-22.5%	6.1%	50.1µM*
Cc1nn(CC(=O)NCc2cccnc2)c(=O)c2nc(-c3ccccc3)sc12	58.0%	nt	nt	nt	nt	nt
CCC(=O)N1CCc2cc(Br)cc(S(=O)(=O)CCC(=O)NCc3ccco3)c21	nt	-23.7%	-1.8%	-12.4%	20.1%	-14.9%[59 µM]
CCN(CC)CCC(c1ccc(OC)cc1)c1c(OC)cc(OC)c2c(C)cc(=O)oc12 (configuration not stated)	nt	-25.5%	nt	nt	17.2%	nt
COC(=O)c1cc(C(=O)OCC(=O)c2ccc3c(c2)NC(=O)CO3)cc([N+](=O)[O-])c1	-9.7%	-17.2%	-6.2%	-5.0%	17.0%	50.1µM*
C[C@@H]1CN([C@@H](C)CO)C(=O)CCCn2nncc2CO[C@H]1CN(C)S(=O)(=O)c1ccc(Cl)cc1	-14.3%	nt	nt	-11.8%	nt	nt
O=C(CCCn1c(=O)[nH]c2ccc(Br)cc2c1=O)N1CCN(c2cccc(Cl)c2)CC1	0.0%	-21.2%	-13.1%	nt	12.5%	-43.6%[59 µM]
CC1CCCCC1NC(=O)CSc1ccsc1[N+](=O)[O-] (configuration not stated)	0.1%	-16.6%	-27.1%	-6.2%	16.3%	-28.4%
COc1cccc(NC(=O)Cc2nnc(SCC(=O)NC3=NCCS3)n2C)c1	-49.4%	-15.0%	-16.0%	-11.6%	-16.0%	-11.8%
O=C(CSc1nc2nc(-c3cccs3)cc(C(F)(F)F)c2c(=O)[nH]1)Nc1ccc(F)c(F)c1	-25.0%	?	?	7.52µM*	-0.7%	-22.3%
O=C1CC(c2ccccc2)N(Cc2ccncc2)CCCN(C(=O)CC2CCCCC2)CCN1 (configuration not stated)	17.2%	nt	nt	nt	nt	nt
CCC1(c2ccc(Cl)cc2)NC(=S)N(c2ccc(C)cc2)N1 (configuration not stated)	28.2µM*	79.4µM*	-35.2%	-11.1%	9.3%	28.2µM*
Cc1cc(C)n(-c2nnc(NCc3ccc(Cl)cc3)nn2)n1	-4.8%	39.8µM*	?	-24.7%	?	-35.3%
CNC(=S)N/N=C/c1cn(CCOc2ccc(OC)cc2)c2ccccc12	39.8µM*	?	?	0.4%	-18.3%	12.7%[59 µM]
Brc1ccc(-c2nnc3n2C2(CCCC2)Cc2ccccc2-3)o1	0.0%	-8.4%[57.1 µM]	-6.2%	-4.6%	39.4%	-7.2%[59 µM]
Cn1cccc1/C=N/NC(=O)c1ccncc1	4.4%	-13.5%	-22.2%	0.0%	3.6%	3.6%
O=C(O)c1cccc2c1C(=O)c1cccc3snc-2c13	-19.4%	-23.1%	-18.9%	-8.9%	7.4%	56.2µM*
Cc1c(-c2ccc(OCCN3CCCCC3)cc2)c(=O)oc2ccc3ccccc3c12	7.1%	nt	nt	-0.5%	nt	nt
Cc1nc(NC(=O)c2ccco2)sc1-c1csc(Nc2ccc(Cl)cc2Cl)n1	?	?	-31.1%	-4.4%	0.5%	?
O=C(N/N=C/c1ccccc1O)c1cc[n+]([O-])cc1	36.8%	35.5µM*	20µM*	-23.5%	66.1%	-4.0%
CC(C)CNc1ncnc2c1ncn2[C@H]1CN(Cc2cccc3ccccc23)C[C@@H](CO)O1	?	nt	nt	-8.9%	nt	nt
COc1cccc(C2=CC(=O)CC(C)(C)C2)n1	0.3%	-4.2%	nt	0.4%	51.2%	nt
O=C(Nc1ccon1)c1csc2ccccc12	8.9%	-0.7%	-0.9%	-13.2%	21.0%	-7.9%[59 µM]
SMILES	12-LOX inh	JMJD2A Tudor	BAZ2B block	PLK1 PBD inh	HP1b chromo inh	G9a inh
CC(=O)NCCc1c[nH]c2ccc(OCC(O)CNC(C)(C)C)cc12 (configuration not stated)	-14.3%	-8.4%	-9.7%	-15.8%	30.1%	nt
O=C1C(Cl)=C(NCCN2CCCCC2)C(=O)c2ccccc21	nt	?	?	-12.6%	-25.2%	50.1µM*
Cc1cccc(NC(=O)c2cc(-c3c(C)cc(C)cc3O)n[nH]2)c1	0.0%	-10.6%	3.3%	?	65.7%	10.0%
COc1cc(C(=O)NNC(=S)Nc2ccc(S(N)(=O)=O)cc2)cc(OC)c1OC	?	-4.5%[11.4 µM]	-23.1%	6.7µM*	-10.1%	8.91µM*
Cc1ccc(/C=C/c2nc3ccccc3[nH]2)cc1	5.0%	-7.3%	6.6%	nt	28.8%	4.3%[59 µM]
CCOC(=O)c1ccc2c(c1)[C@@H]1C=CC[C@@H]1[C@H](c1cccc(OC)c1OC)N2	?	-19.0%	-8.7%	nt	10.6%	-32.2%[59 µM]
COc1ccc2[nH]c(C(=O)N3CCCN(Cc4ccc(F)cc4)CC3)cc2c1	0.0%	?	-32.3%	-14.5%	-28.6%	50.1µM*
COc1cc(C(=S)N2CCCC2)cc(OC)c1OC	-11.1%	-18.1%	-19.1%	-21.4%	5.4%	39.8µM*
Cn1c(=O)n(-c2ccc3c(c2)OCO3)c2nc(-c3ccc(Cl)cc3)nc(C(N)=O)c21	-0.4%	-12.1%	-9.0%	nt	27.4%	11.9%[59 µM]
NC(=O)c1ccc(-n2nnnc2SCC(=O)Nc2ccc(N3CCOCC3)c(Cl)c2)cc1	45.7%	2.1%[11.4 µM]	-2.3%	23.8µM*	-2.4%	8.3%[59 µM]
NC(=O)CC[C@@H]1NC(=O)[C@H](CO)NC(=O)c2cc([N+](=O)[O-])cc(I)c2NCCCC[C@@H](C(N)=O)NC(=O)[C@H](Cc2ccc(O)cc2)NC1=O	nt	-31.7%	-36.0%	-3.8%	6.9%	?
Cc1ncc(CO)c2c1Oc1nc(-c3ccccc3)nc(SCC(=O)N3CCOCC3)c1C2	-22.5%	-35.9%	-30.8%	-21.4%	18.7%	31.6µM*
N#Cc1c(-c2ccco2)nc(SCC(=O)Nc2cccc(Cl)c2)[nH]c1=O	22.4µM*	?	-12.3%	-7.2%	14.4%	35.5µM*
O=C(Nc1ccc2c(c1)OCO2)c1cnccn1	3.8%	-18.2%	-13.4%	-6.4%	1.5%	?
Cc1noc(C)c1COc1ccccc1C(=O)N(C)CC(=O)Nc1ccc(Cl)c(Cl)c1	-0.5%	-4.8%	7.7%	0.2%	13.9%	22.1%[2.33 µM]
CN(C)c1ccc(NC(=O)CSc2nnc(-c3ccco3)c(-c3ccco3)n2)cc1	-30.4%	?	25.1µM*	-17.4%	?	25.1µM*
Cc1ccc(-n2[nH]c(C)c(/C=N/c3cccc(C)n3)c2=O)cc1	-13.3%	-19.1%[11.4 µM]	-24.4%	-13.5%	29.8%	50.1µM*
